Active and inactive are the calls of the source. Rule for the calls: active = hit-call score of the fitted dose curve at least 0.9, where 1 is the maximum; inactive = score below 0.9.
Assays:
[1] = ATG_CRE_CIS: Attagene CIS-FACTORIAL HepG2 Assay for human cAMP Responsive Element (CRE) binding protein 3 (AID 2282926); settings: HepG2 CRE cis-reporter, Attagene multiplexed mRNA; actives raise or lower the signal
Outline: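 We dosed HepG2 cells bearing multiple cis-promoter reporter units for 24 h and measured reporter mRNA by RT-PCR with capillary electrophoresis detection. Bidirectional concentration-response fitting used DMSO as negative control.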

[2] = biological target: CCAAT/enhancer-binding protein beta (Homo sapiens) (UniProt P17676); assay: ATG_C_EBP_CIS: Attagene CIS-FACTORIAL HepG2 Assay for human CCAAT/Enhancer Binding Protein (C/EBP) beta (AID 2282927); settings: HepG2 Attagene cis-factorial transcription factor reporter; actives raise or lower the signal
Outline: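 HepG2 transiently transfected with multiplexed reporter units under cis-regulatory promoters reporting endogenous C/EBPb activity. After 24 h exposure, reporter mRNA assayed by RT-PCR, fluorescent labelling, HpaI digestion and capillary electrophoresis; bidirectional fitting versus DMSO.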

[3] = ATG_CMV_CIS: Attagene CIS-FACTORIAL HepG2 Assay for human CMV (Internal Marker) (AID 2282928); settings: HepG2 CMV promoter reporter, transcription factor profiling; actives raise or lower the signal;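 note: endpoint acts as a background internal control marker rather than a target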
Outline: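 CMV internal-marker background readout in transiently transfected HepG2 cells bearing cis-regulated reporter units. Reporter mRNA is measured 24 h after dosing by RT-PCR and capillary electrophoresis, with bidirectional fitting against DMSO.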

[4] = ATG_DR4_LXR_CIS: Attagene CIS-FACTORIAL HepG2 Assay for human Liver X Receptor (LXR), DR4 submotif (AID 2282929); settings: HepG2 Attagene DR4 cis-reporter, mRNA transcription; actives raise or lower the signal
Outline: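 After transient transfection with multiplexed cis-promoter reporter units, HepG2 cells received test chemicals for 24 h. Reporter mRNA induction, detected by fluorescence after RT-PCR and capillary electrophoresis, was scored relative to DMSO.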

[5] = biological target: Aryl hydrocarbon receptor (Homo sapiens) (UniProt P35869); assay: ATG_Ahr_CIS: Attagene CIS-FACTORIAL HepG2 Assay for human Aryl Hydrocarbon Receptor (Ahr) (AID 2282930); settings: HepG2 AhR cis-factorial reporter transcription; actives raise or lower the signal
Outline: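 HepG2 cells transiently transfected with cis-element-driven multiplexed reporter units; endogenous AhR activity read as reporter mRNA 24 h after dosing, via RT-PCR, 6-FAM labelling, HpaI digestion and capillary electrophoresis. Bidirectional fit relative to DMSO.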

[6] = ATG_AP_1_CIS: Attagene CIS-FACTORIAL HepG2 Assay for human Activator Protein 1 (AP-1) (AID 2282931); settings: HepG2 Attagene cis-factorial AP-1 reporter mRNA; actives raise or lower the signal
Outline: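 After 24 h incubation with test chemical, RNA from transfected HepG2 cells was reverse-transcribed, amplified, fluorescently labelled and digested before capillary electrophoresis. Reporters were driven by cis-regulatory promoters; activity fitted bidirectionally versus DMSO.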

[7] = ATG_AP_2_CIS: Attagene CIS-FACTORIAL HepG2 Assay for human Activator Protein 2 (AP-2) (AID 2282932); settings: HepG2 AP-2 cis-reporter, Attagene transcription factor profiling; actives raise or lower the signal
Outline: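 HepG2 cells transiently transfected with cis-element reporter units and exposed for 24 h. Reporter mRNA measured by RT-PCR, FAM labelling, HpaI digestion and capillary electrophoresis. Changes in either direction fitted relative to DMSO.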

[8] = ATG_BRE_CIS: Attagene CIS-FACTORIAL HepG2 Assay for human Bone Morphogenetic Protein (BMP) Response Element (BRE) (AID 2282933); settings: HepG2 BMP response element reporter, Attagene transcription factor profiling; actives raise or lower the signal
Outline: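 HepG2 cells transiently transfected with CIS reporter units (endogenous TF activity, BMP response element), dosed 24 h. Reporter mRNA quantified by RT-PCR, fluorescent labelling and capillary electrophoresis; bidirectional fit vs DMSO baseline.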

[9] = biological target: Retinoic acid receptor alpha (Homo sapiens) (UniProt P10276); assay: ATG_DR5_RAR_CIS: Attagene CIS-FACTORIAL HepG2 Assay for human Retinoic Acid Receptor Alpha (RARE), DR5 submotif (AID 2282934); settings: HepG2 Attagene cis-factorial RARE DR5 reporter, mRNA; actives raise or lower the signal
Outline: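 HepG2 cells transiently transfected with multiplexed reporter units; DR5 cis-element drives reporter through endogenous transcription factors. After 24 h dosing, reporter mRNA quantified by RT-PCR, fluorescent labeling, HpaI digestion and capillary electrophoresis; bidirectional fitting versus DMSO.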

[10] = biological target: Transcription factor E2F1 (Homo sapiens) (UniProt Q01094); assay: ATG_E2F_CIS: Attagene CIS-FACTORIAL HepG2 Assay for human E2F Transcription Factor 1 (AID 2282935); settings: HepG2 Attagene cis-reporter, E2F reporter RNA transcripts; actives raise or lower the signal
Outline: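 Endogenous E2F1 activity read through cis-promoter reporter units transfected into HepG2. After 24 h compound treatment, reporter mRNA measured by RT-PCR, HpaI digestion and capillary electrophoresis. Bidirectional fit versus DMSO.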

[11] = ATG_E_Box_CIS: Attagene CIS-FACTORIAL HepG2 Assay for human Enhancer Box (E-box) (AID 2282936); settings: HepG2 E-box cis-reporter transcription, actives raise or lower the signal
Outline: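 HepG2 cells transiently transfected with multiplexed cis-element reporter units, dosed 24 h; reporter mRNA quantified by RT-PCR, 6-FAM labelling, HpaI digestion and capillary electrophoresis. E-box (USF1) signal fitted bidirectionally vs DMSO.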

[12] = ATG_M_61_CIS: Attagene CIS-FACTORIAL HepG2 Assay for M61 Transcription Factor (Internal Marker) (AID 2282937); settings: HepG2 Attagene CIS-FACTORIAL M61 internal marker reporter; actives raise or lower the signal
Outline: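 Using transiently transfected HepG2 liver cells, reporter transcript levels were assessed 24 h post-dosing by RT-PCR and capillary electrophoresis. Changes in either direction were fitted relative to DMSO controls.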

[13] = ATG_EGR_CIS: Attagene CIS-FACTORIAL HepG2 Assay for human Early Growth Response 1 (EGR1) (AID 2282938); settings: HepG2 Attagene CIS-FACTORIAL EGR reporter mRNA; actives raise or lower the signal
Outline: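 Fluorescent capillary-electrophoresis signal of reporter cDNA fragments serves as read-out. HepG2 cells bear transiently transfected cis-promoter reporter units and are exposed 24 h; gain- or loss-of-signal is fitted against DMSO.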

[14] = ATG_M_19_CIS: Attagene CIS-FACTORIAL HepG2 Assay for M19 Transcription Factor (Internal Marker) (AID 2282939); settings: HepG2 Attagene CIS-FACTORIAL M19 internal marker reporter; actives raise or lower the signal
Outline: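 HepG2 cells transiently transfected with cis-regulated multiplexed reporter units, dosed 24 h. Reporter mRNA quantified by RT-PCR and capillary electrophoresis; internal background marker fitted bidirectionally versus DMSO.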

[15] = ATG_Ets_CIS: Attagene CIS-FACTORIAL HepG2 Assay for human Erythroblast Transformation Specific (ETS) (AID 2282941); settings: HepG2 ETS cis-reporter transcription, actives raise or lower the signal
Outline: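 HepG2 cells transfected with multiple cis-regulated reporter units measuring endogenous ETS-driven transcription, 24 h after dosing. Reporter mRNA quantified by RT-PCR with capillary electrophoresis; bidirectional fit relative to DMSO.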

[16] = biological target: Hepatocyte nuclear factor 3-beta (Homo sapiens) (UniProt Q9Y261); assay: ATG_FoxA2_CIS: Attagene CIS-FACTORIAL HepG2 Assay for human Forkhead box A2 (FOXA2) (AID 2282942); settings: HepG2 cis-reporter transcription factor activity, 24 h; actives raise or lower the signal
Outline: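 Fluorescence signal of reporter cDNA fragments, separated by capillary electrophoresis, reflects endogenous transcription factor activity in transfected HepG2 after 24 h. Both increases and decreases fitted against DMSO.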

[17] = ATG_FoxO_CIS: Attagene CIS-FACTORIAL HepG2 Assay for human Forkhead box O (FoxO) (AID 2282943); settings: HepG2 Attagene cis-reporter, FoxO element, mRNA; actives raise or lower the signal
Outline: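 HepG2 cells transiently transfected with cis-element-driven reporter units report endogenous FoxO activity. After 24 h chemical exposure, reporter mRNA quantified by RT-PCR, fluorescent labeling, HpaI digestion and capillary electrophoresis; bidirectional fit versus DMSO.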

[18] = ATG_GATA_CIS: Attagene CIS-FACTORIAL HepG2 Assay for human GATA Binding Protein (AID 2282944); settings: HepG2 GATA cis-element reporter, Attagene multiplex mRNA; actives raise or lower the signal
Outline: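 HepG2 cells transiently transfected with multiplexed cis-element reporter units measure endogenous GATA activity; after 24 h compound exposure, reporter mRNA quantified by RT-PCR and capillary electrophoresis. Changes fitted in both directions vs DMSO.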

[19] = ATG_GLI_CIS: Attagene CIS-FACTORIAL HepG2 Assay for human Zinc Finger Protein GLI1 (AID 2282945); settings: HepG2, Attagene cis-factorial reporter mRNA, GLI element; actives raise or lower the signal
Outline: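 Transiently transfected HepG2 cells report endogenous transcription factor activity via cis-element-driven reporter units. After 24 h compound exposure, reporter mRNA was measured by RT-PCR with capillary electrophoresis; bidirectional fitting against DMSO baseline.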

[20] = ATG_ERE_CIS: Attagene CIS-FACTORIAL HepG2 Assay for Estrogen Response Element (ERE) (AID 2282940); settings: HepG2 ERE cis-reporter, Attagene RNA transcript; actives raise or lower the signal
Outline: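 HepG2 cells transiently transfected with multiplexed cis-element reporter units, measuring endogenous transcription factor activity; ERE reporter mRNA quantified after 24 h exposure by RT-PCR, fluorescent labelling, HpaI digestion and capillary electrophoresis. Bidirectional change versus DMSO.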

Measured: AC50

Chain of Transcription factor E2F1 (Homo sapiens) (Q01094 whole entry, looked up): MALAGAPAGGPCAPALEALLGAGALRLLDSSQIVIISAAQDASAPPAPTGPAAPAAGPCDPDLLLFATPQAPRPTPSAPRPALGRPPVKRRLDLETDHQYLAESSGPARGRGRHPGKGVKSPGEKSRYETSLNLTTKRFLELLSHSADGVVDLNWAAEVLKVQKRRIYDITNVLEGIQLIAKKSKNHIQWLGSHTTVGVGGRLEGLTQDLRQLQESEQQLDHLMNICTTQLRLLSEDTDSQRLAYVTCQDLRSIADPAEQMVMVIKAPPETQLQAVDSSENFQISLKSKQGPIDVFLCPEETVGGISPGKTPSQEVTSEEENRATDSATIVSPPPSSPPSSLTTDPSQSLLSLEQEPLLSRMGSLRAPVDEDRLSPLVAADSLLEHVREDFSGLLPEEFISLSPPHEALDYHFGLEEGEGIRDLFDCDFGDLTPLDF
Chain of Hepatocyte nuclear factor 3-beta (Homo sapiens) (Q9Y261 whole entry, looked up, the tested form may be a part): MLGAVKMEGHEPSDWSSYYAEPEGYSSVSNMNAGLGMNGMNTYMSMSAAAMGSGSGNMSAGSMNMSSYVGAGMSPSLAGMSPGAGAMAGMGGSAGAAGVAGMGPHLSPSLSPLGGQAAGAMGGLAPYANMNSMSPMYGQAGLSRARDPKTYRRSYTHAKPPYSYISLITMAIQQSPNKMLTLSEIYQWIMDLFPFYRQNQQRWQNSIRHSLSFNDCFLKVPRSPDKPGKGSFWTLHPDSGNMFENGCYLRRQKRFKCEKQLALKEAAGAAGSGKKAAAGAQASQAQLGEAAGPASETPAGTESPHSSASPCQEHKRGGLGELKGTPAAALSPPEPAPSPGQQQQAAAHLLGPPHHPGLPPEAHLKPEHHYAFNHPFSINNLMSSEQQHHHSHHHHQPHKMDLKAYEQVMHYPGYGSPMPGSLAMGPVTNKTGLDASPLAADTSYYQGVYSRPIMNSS
Chain of Aryl hydrocarbon receptor (Homo sapiens) (P35869 whole entry, looked up): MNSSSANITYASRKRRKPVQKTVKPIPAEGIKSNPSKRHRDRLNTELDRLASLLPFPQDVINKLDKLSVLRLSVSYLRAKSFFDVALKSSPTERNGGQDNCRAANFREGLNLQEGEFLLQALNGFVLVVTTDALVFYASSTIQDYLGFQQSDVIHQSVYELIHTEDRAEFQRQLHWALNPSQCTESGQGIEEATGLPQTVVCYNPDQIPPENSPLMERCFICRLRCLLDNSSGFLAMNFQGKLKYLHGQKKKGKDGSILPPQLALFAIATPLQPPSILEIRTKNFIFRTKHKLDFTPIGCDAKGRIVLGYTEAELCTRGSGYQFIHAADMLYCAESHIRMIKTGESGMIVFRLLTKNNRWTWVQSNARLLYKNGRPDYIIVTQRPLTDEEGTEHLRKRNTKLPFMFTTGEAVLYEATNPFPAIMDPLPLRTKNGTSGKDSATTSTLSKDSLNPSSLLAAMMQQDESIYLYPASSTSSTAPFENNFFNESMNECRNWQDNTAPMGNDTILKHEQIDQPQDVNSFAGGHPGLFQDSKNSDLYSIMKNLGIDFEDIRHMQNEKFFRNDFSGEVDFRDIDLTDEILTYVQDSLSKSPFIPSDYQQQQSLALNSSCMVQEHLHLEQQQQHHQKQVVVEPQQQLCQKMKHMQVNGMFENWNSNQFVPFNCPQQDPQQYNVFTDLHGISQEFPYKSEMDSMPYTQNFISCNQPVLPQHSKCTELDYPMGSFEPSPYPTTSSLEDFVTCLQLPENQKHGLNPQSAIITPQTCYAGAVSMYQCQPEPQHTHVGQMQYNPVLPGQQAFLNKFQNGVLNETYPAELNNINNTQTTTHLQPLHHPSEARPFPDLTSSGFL
Chain of Retinoic acid receptor alpha (Homo sapiens) (P10276 whole entry, looked up): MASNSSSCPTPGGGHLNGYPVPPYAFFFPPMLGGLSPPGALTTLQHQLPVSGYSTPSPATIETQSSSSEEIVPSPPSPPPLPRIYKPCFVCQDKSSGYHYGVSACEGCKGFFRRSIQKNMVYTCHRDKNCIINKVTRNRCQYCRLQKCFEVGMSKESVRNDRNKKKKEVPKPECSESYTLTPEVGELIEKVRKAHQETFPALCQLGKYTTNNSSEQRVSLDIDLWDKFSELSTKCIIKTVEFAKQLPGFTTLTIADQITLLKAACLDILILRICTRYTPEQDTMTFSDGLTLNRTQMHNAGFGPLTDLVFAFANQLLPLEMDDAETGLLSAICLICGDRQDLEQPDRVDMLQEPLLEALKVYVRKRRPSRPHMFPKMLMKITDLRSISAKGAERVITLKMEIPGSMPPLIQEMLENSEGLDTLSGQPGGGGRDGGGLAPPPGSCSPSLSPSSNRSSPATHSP
Chain of CCAAT/enhancer-binding protein beta (Homo sapiens) (P17676 whole entry, looked up): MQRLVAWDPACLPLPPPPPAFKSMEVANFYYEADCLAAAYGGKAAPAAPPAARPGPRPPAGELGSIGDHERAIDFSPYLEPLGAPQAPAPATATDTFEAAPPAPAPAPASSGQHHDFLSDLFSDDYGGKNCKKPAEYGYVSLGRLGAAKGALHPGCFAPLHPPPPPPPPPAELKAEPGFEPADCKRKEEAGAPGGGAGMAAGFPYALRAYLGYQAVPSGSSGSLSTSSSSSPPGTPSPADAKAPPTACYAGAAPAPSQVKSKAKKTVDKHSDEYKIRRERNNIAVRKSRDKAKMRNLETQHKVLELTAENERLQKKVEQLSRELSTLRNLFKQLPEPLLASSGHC

CCCC(C)=O
not listed: [20]
inactive: all other assays above

CC(C)(CO)[C@@H](O)C(=O)NCCC(=O)O
inactive: all assays above

O=c1c(O)c(-c2ccc(O)cc2)oc2cc(O)cc(O)c12
active: [3] 9.22 µM
not listed: [20]
inactive: all other assays above

CC(Oc1cc(Cl)ccc1Cl)C(=O)O (stereo not drawn)
not listed: [20]
inactive: all other assays above

CCCCCCCCCCCCCC(=O)OCC(O)CO (stereo not drawn)
not listed: [20]
inactive: all other assays above

Cc1ccc(-c2ccccc2)cc1
not listed: [20]
inactive: all other assays above

Cc1ncc([N+](=O)[O-])n1CCO
inactive: all assays above

CCCCCCCC/C=C\CCCCCCCC(=O)OCC
not listed: [20]
inactive: all other assays above

O=[N+]([O-])c1ccc(O)cc1C(F)(F)F
active: [1] 48 µM | [2] 58.8 µM | [3] 100 µM | [5] 53.8 µM | [6] 71.8 µM | [7] 26.4 µM | [8] 37.5 µM
not listed: [20]
inactive: all other assays above

CCCCOCC
not listed: [20]
inactive: all other assays above

CCCCCC(C)=O
not listed: [20]
inactive: all other assays above

CN(C)C(=S)SC(=S)N(C)C
not listed: [20]
inactive: all other assays above

C=C[Si]1(C)O[Si](C)(C=C)O[Si](C)(C=C)O[Si](C)(C=C)O1 (stereo not drawn)
active: [3] 51.7 µM | [4] 4.46 µM | [6] 36.1 µM
not listed: [20]
inactive: all other assays above

CC1(C)C2=CCCC(C)(C)[C@]23CC[C@H]1C3
active: [3] 112 µM | [4] 100 µM | [6] 100 µM
not listed: [20]
inactive: all other assays above

— PubChem BioAssay (EPA / NIEHS)
